Assay outcomes: PubChem, several laboratories
FAS TE block – FAS thioesterase (human) inhibition | inhibition, % at 15 µM | AID 602261 | P49327 | 360,000 compounds, 0.67% hits | recombinant FAS-TE, OMFH fluorogenic substrate, fluorescence endpoint;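 active = compounds whose normalised, plate-corrected inhibition of enzyme fluorescence in the single-dose primary screen is 50% or more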;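 also: 0% = DMSO with enzyme and 100% = substrate without enzyme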
Neddylation inh – inhibitors of human cullin neddylation; P61081+Q13564; TR-FRET cullin neddylation, biochemical; calls only at 25 µM; 360,000 compounds, 0.58% hits; AID 651699; in the data active = inhibition above about 36%
PfG6PD inh – PfG6PD (Plasmodium falciparum) enzyme inhibition | inhibition, % at 20 µM | PfGluPho enzyme, NADPH resazurin-diaphorase fluorescence | 350,000 compounds, 0.78% hits;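 active = inhibition reaching at least a set limit at 20 µM in the primary screen, cut at about 59% in these data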;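 also: 0% = DMSO wells with substrate and 100% = DMSO wells lacking glucose-6-phosphate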
proKLK7 act – proKLK7 (human) activation, primary screen; P49862; purified proKLK7, EDANS-DABCYL substrate fluorescence; 100% is mature enzyme control, 0% vehicle; activation, % at 7 µM; 370,000 compounds, 0.9% hits; AID 652039;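 active = activation above the mean of all tested compounds plus 3 SD, computed per campaign excluding outliers beyond control limits, cut at about 13% in these data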
KLK7 act conf – confirmation of human kallikrein-7 zymogen activators; shares compounds with proKLK7 act; purified proKLK7, EDANS-DABCYL substrate fluorescence; scaled: vehicle 0, mature enzyme 100; activation, % at 7 µM; 3,200 compounds, 68% hits;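 active = activation, as change over the incubation, above the mean of all tested compounds plus 3 SD, cut at about 13% in these data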
EDANS-DABCYL int – counter-screen for kallikrein-7 activators: EDANS-DABCYL optical interference | shares compounds with proKLK7 act | EDANS-DABCYL substrate fluorescence interference, no enzyme, 4 h; solvent 0%, active enzyme control 100% | activation, % at 7 µM | 3,200 compounds, 80% hits | AID 686952;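 active = activation above the all-compound mean plus 3 SD, ignoring values outside control-based bounds, cut at about 4.8% in these data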;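 also: value is the 4 h activation minus the activation read at time zero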
* marks the source's active call; other numbers are inactive results; i = inactive; nt = no result shown; + = active, no number. Only some compounds are listed: those with a hit (about 2.7% of all), similar ones and a draw of the others.

SMILES	FAS TE block	Neddylation inh	PfG6PD inh	proKLK7 act	KLK7 act conf	EDANS-DABCYL int
Oc1ccc(C=Nc2ccccc2-c2nc3ccccc3[nH]2)cc1	-2	nt	1	81*	30*	29*
Cc1cc(C)c2cc(C#N)c(NCCCNC(=O)CCC(=O)O)nc2c1	-10	nt	-9	15*	20*	22*
CCOC(=O)N(C)[C@H]1C[C@H]2c3[nH]c4ccccc4c3CCN2C(=O)[C@H]1[C@H](C)O	nt	nt	nt	50*	8	5.9*
CCNC(=O)C1CCCN(C(=O)C(c2ccccc2)c2ccccc2)CC1 (stereo unspecified)	-2	i	nt	0	nt	nt
CCOC(=O)CN1CCCc2nc(-c3ccc(OC)cc3)ccc21	nt	nt	nt	12	nt	nt
CCCCn1nnnc1C(c1cc2ccccc2o1)N(C)CCc1ccccc1 (stereo unspecified)	26	i	nt	0	nt	nt
COc1ccc(CN(CC#Cc2ccc(C)cc2)C(N)=NC(=O)CCc2ccccc2)c(OC)c1	nt	nt	nt	0	nt	nt
Cc1ccc(CNC(=O)OC(C)(C)C)c(/C=C/S(=O)(=O)NCc2ccc(F)cc2)c1	nt	nt	nt	0	nt	nt
CCc1ccccc1NC(=O)CNC(=O)CCC(=O)c1cc(C)sc1C	-8	i	20	0	nt	nt
COc1cccc2c(=S)c(CCC(C)=O)c(C)[nH]c12	-3	i	40	21*	22*	24*
CC(C)OC(=O)CC(=O)CSc1nc2c(cc1C#N)CCC2	-2	nt	12	22*	90*	92*
C#CCN(C)S(=O)(=O)c1ccc(N2CCCC2)cc1Br	nt	nt	nt	0	nt	nt
Cc1ccc(/C=C2/NC(=O)N(Cc3ccccc3)C2=O)s1	-32	i	7	17*	5	-24
O=C(CSc1ccc(-c2ccccn2)nn1)c1ccc([N+](=O)[O-])cc1	16	i	5	-1	nt	nt
COc1ccc(N(C(=O)c2ccncc2)S(=O)(=O)c2ccc3c4c(cccc24)C(=O)N3C)cc1	26	i	3	-1	nt	nt
NS(=O)(=O)c1ccc2nc(NC(=O)c3ccc4ncsc4c3)sc2c1	-6	i	39	nt	nt	nt
CNC(=O)c1cc2c(cn1)[nH]c1ccccc12	-6	nt	21	32*	7	4.4*
Cc1cccc(CN2CCc3c([nH]c4ccccc34)C2C(C)(C)C)n1 (stereo unspecified)	-2	nt	14	13*	7	12*
Cc1cc(=O)oc2c(CN3CCCC3)c(O)c(Cl)cc12	0	nt	10	46*	62*	72*
CCCC1NC(C(=O)O)Cc2c1[nH]c1ccccc21 (stereo unspecified)	-3	nt	3	13*	8	7.6*
O=C(O)c1cn(-c2ccc(F)cc2)c2cc(N3CCNCC3)c(F)cc2c1=O	1	nt	-11	15*	6	4
CCC(CO)Nc1cccc2c1S(=O)(=O)N(Cc1cn(Cc3cccc(C(F)(F)F)c3)nn1)Cc1ccccc1O2 (stereo unspecified)	nt	nt	nt	0	nt	nt
O=S1(=O)c2ccccc2-c2c(nnn2Cc2ccccc2)CN1C1CC1	nt	nt	nt	0	nt	nt
COc1ccc2cc(-c3nc4ccccc4n3C)c(=O)oc2c1	-6	nt	6	22*	39*	35*
c1ccc(-c2nc3nc4ccccc4nc3n2CC2CCCO2)cc1 (stereo unspecified)	-2	nt	9	18*	5	7.8*
SMILES	FAS TE block	Neddylation inh	PfG6PD inh	proKLK7 act	KLK7 act conf	EDANS-DABCYL int
COC(=O)c1c(N)n(CCCN2CCOCC2)c2nc3ccccc3nc12	-8	nt	-1	43*	75*	80*
COc1ccc(CC(=O)N2CCc3cc(OC)c(OC)cc3C2O)cc1OC (stereo unspecified)	-5	nt	-7	14*	5	4.1*
O=C(Nc1ccccc1Oc1ccccc1)c1cc([N+](=O)[O-])ccc1Cl	49	i	-12	0	nt	nt
CCOC(=O)CC(=O)CSc1nc(-c2cccnc2)ccc1C#N	-6	nt	-6	84*	286*	286*
COc1cc2c(cc1OC)/C(=C/C#N)NC(C)(C)C2	-7	nt	-17	19*	12	14*
Cc1cc(NCCO)c2cc(O)ccc2n1	-4	nt	1	81*	64*	69*
Cn1c(=O)c2cc(NC(=O)OCCF)ccc2n1Cc1cccc(C(F)(F)F)c1	-2	nt	nt	13*	9	5.7*
CC(C)c1cc(Cn2c3ccccc3c(=O)n2C(C)Cn2cc(-c3ccc(C(C)(C)C)cc3)nn2)on1 (stereo unspecified)	nt	nt	nt	1	nt	nt
Cc1ccc(-c2cc(-c3ccc4c(c3)OCO4)c(C#N)c(N)n2)o1	13	i	7	-6	nt	nt
COc1ccc(C2C(C(=O)Nc3ccc(F)cc3)CCC(=O)N2c2ccc(OC)cc2)cc1 (stereo unspecified)	nt	nt	nt	0	nt	nt
Nc1ccc(N=Nc2ccccc2O)c(N)c1	8	i	2	40*	101*	99*
O=c1[nH]cccc1-c1nc2ccccc2[nH]1	1	nt	3	56*	66*	75*
Cc1ccc(N2C(=O)N3[C@H](c4ccc(F)cc4)[C@@H]4C(=O)N(C5CCCCC5)C(=O)[C@@H]4[C@]3(C)C2=O)cc1	18	i	7	nt	nt	nt
CCCCCn1nnnc1C1(C)CCCCC(=O)N1Cc1ccco1 (stereo unspecified)	nt	nt	nt	0	nt	nt
COc1cccc(CNC(=S)Nc2ccc3c(c2)c(=O)n(C)n3Cc2csc(C)n2)c1	-6	nt	nt	15*	-2	2
Cc1c(CC(=O)N2CCN(C(=O)C3COc4ccccc4O3)CC2)c(=O)oc2c(C)c(O)ccc12 (stereo unspecified)	-4	nt	16	39*	70*	70*
CCc1cc(=O)oc2c(C)c(O)c(CN(C)C)cc12	-6	nt	-8	65*	58*	67*
COc1cc(OC)c(-c2nnc(-c3ccc(OC)c(OC)c3OC)o2)cc1OC	-2	nt	4	13*	-34	-33
O=C(c1cc(Cl)cc(Cl)c1)N1CC[C@H]2[C@H](CCCN2Cc2cc(F)cc(F)c2)C1	nt	nt	nt	0	nt	nt
COc1cc(C2C(C#N)=C(N)OC3=C2C(=O)CC(C)(C)C3)c([N+](=O)[O-])cc1OC (stereo unspecified)	-11	i	28	20*	21*	18*
O=C(CCCl)NC1CCCCN(Cc2ccc(OC(F)(F)F)cc2)C1=O (stereo unspecified)	nt	nt	nt	0	nt	nt
Cc1cccc(Cn2cc(CN3CC(N(C)CCCOC(=O)c4cc(C)cc(C)c4)CS3(=O)=O)nn2)c1 (stereo unspecified)	nt	nt	nt	1	nt	nt
COc1ccc(-c2ccnc3nc(/N=C/N(C)C)nn23)cc1	nt	nt	5	44*	66*	63*
N/C(=N\OC(=O)CCCc1ccccc1)c1ccccc1	8	i	5	0	nt	nt
